Results taken from PubChem BioAssay (Tox21).
Values joined by “and” are separate entries in the source; they are usually repeats but may differ in a detail not shown here. Equal values may be shown once. Results filed as inconclusive are left out. Active and inactive are the calls of the source. Unless noted, calls come from the whole dose curve.

Tests used:
[1] = Nuclear factor erythroid 2-related factor 2/antioxidant responsive element (Nrf2/ARE) small molecule agonists: luciferase reporter gene qHTS assay in human keratinocytes (AID 1919969); note: nearly all actives have a fitted effect of over 35% in size; note: potency is the fitted concentration of half-maximal effect
[2] = target: KiSS-1 receptor (Homo sapiens) (UniProt Q969F8); assay: Human kisspeptin (KISS1R) small molecule agonists, calcium flux assay in KISS1R-HEK293 cells (AID 1920064; active = well fitted activation curve with a large enough effect in the repeat runs)
How it was run: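 Agonist activity is monitored as intracellular calcium rise in engineered HEK293 cells carrying human KISS1R. Cells are dye-loaded for 1 h at 37 C before compound addition, and fluorescence is recorded for 3 min.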

[3] = G protein-coupled receptor (GPCR) small molecule agonists, calcium flux assay: HEK293 wild type cell line counter screen (AID 1920065)
How it was run: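 Seed cells, incubate 18 h (37 C, 5% CO2); add calcium dye, 1 h at 37 C; pin-transfer compounds, ATP control or DMSO; read fluorescence 480/540 nm each second for 3 min.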

[4] = p53 small molecule agonists, cell-based qHTS assay with human liver microsomes (AID 1963577);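 note: p53 response element beta-lactamase reporter cells with liver microsomes plus NADPH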
How it was run: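 16 h, 37 C exposure of p53RE-bla cells to compounds with human liver microsomes and NADPH (0.5 mg/mL final each); detection via LiveBLAzer mixture, 2 h dark at room temperature.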

[5] = p53 small molecule agonists, cell-based qHTS assay with human liver microsomes: qHTS cell viability counter screen (AID 1963579); note: nearly all actives have a fitted effect of over 45% in size
How it was run: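 In this multiplexed counter screen, the reporter plates were subsequently treated with CellTiter-Glo so that cell viability, reflected by luminescence, could be recorded for p53RE-bla cells dosed 16 h with compounds under microsomal activation (HLM and NADPH).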

[6] = p53 small molecule agonists, cell-based qHTS assay: qHTS cell viability counter screen (AID 1963581); note: nearly all actives have a fitted effect of over 45% in size
How it was run: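 Viability was counter-screened in parallel with the p53 agonist reporter by measuring intracellular ATP luminescence in the same HCT-116 p53RE-bla wells after 16 h compound treatment at 37 C.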

[7] = target: 5-hydroxytryptamine receptor 2A (Homo sapiens) (UniProt P28223); assay: 5-hydroxytryptamine receptor 2A (HTR2A) small molecule antagonists, cell-based qHTS assay (AID 1963586); note: nearly all actives have a fitted effect of over 45% in size; note: potency is the fitted concentration of half-maximal effect
How it was run: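 CHO cells stably expressing human HTR2A were plated for 18 h at 37 C, then loaded with calcium dye for 1 h. Compounds were preincubated 5 min at room temperature before DOI (4 nM solution) was added. Kinetic fluorescence was read for 3 min.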

[8] = target: 5-hydroxytryptamine receptor 2A (Homo sapiens) (UniProt P28223); assay: 5-hydroxytryptamine receptor 2A (HTR2A) small molecule agonists, cell-based qHTS assay (AID 1963587); note: nearly all actives have a fitted effect of over 30% in size; note: potency is the fitted concentration of half-maximal effect
How it was run: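 Kinetic calcium-flux fluorescence (2 min, 1 sec intervals) after compound addition in agonist mode. HTR2A-CHO cells were cultured 18 h, then dye-loaded 1 h at 37 C.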

[9] = target: Muscarinic acetylcholine receptor M1 (Homo sapiens) (UniProt P11229); assay: Cholinergic receptor muscarinic 1 (CHRM1) small molecule agonists, cell-based qHTS assay (AID 1963589); note: nearly all actives have a fitted effect of over 35% in size
How it was run: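 Cells were plated and incubated 18 h at 37 C/5% CO2, loaded with calcium dye for 1 h at 37 C, then treated with compounds in DMSO. Fluorescence was recorded kinetically at 1 sec intervals.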

[10] = cAMP Responsive Elements (CRE) small molecule agonists, cell-based qHTS assay (AID 1963590)
How it was run: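 Cells carrying a CRE-driven beta-lactamase reporter (HEK 293T) are seeded, incubated overnight (18 h), and treated with test compounds for 3 h at 37 C; reporter activity is then detected with a FRET substrate after 2 h at room temperature.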

[11] = cAMP Responsive Elements (CRE) small molecule antagonists, cell-based qHTS assay (AID 1963591; active = well fitted inhibition curve with a large enough effect in the signal ratio in the repeat runs, not every such curve was filed as active; the % refers to the signal ratio)
How it was run: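 Cells (CRE-bla HEK 293T, DMEM with 10% dialyzed FBS and 25 mM HEPES) are seeded and incubated 18 h. Compounds are added with NKH477 agonist at 0.25 uM final for 3 h, then FRET substrate for 2 h.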

[12] = target: Beta-2 adrenergic receptor (Homo sapiens) (UniProt P07550); assay: Adrenergic beta2 receptor (ADRB2) small molecule agonists, cell-based qHTS assay (AID 1963593); note: potency is the fitted concentration of half-maximal effect;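 for activation: CHO cells stably overexpressing human ADRB2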
How it was run: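 CHO cells stably over-expressing ADRB2 were plated overnight at 37C, then dosed with compounds plus a stimulation mix containing 100uM IBMX and 25uM Ro-20-1724 for 0.5hr at room temperature. cAMP was measured by HTRF competition, 1hr.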

[13] = target: D(2) dopamine receptor (Homo sapiens) (UniProt P14416); assay: Dopamine D2 receptor (DRD2) small molecule agonists, cell-based qHTS assay (AID 1963594); note: nearly all actives have a fitted effect of over 35% in size
How it was run: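 cAMP accumulation in DRD2-HEK293 cells measured by HTRF after 1 h detection; compounds added 10 min before NKH477 (200nM […]) forskolin-analogue stimulation, 30 min at room temperature, with Ro20-1724 present at 0.1 mM final.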

[14] = target: D(2) dopamine receptor (Homo sapiens) (UniProt P14416); assay: Dopamine D2 receptor (DRD2) small molecule antagonists, cell-based qHTS assay (AID 1963595; active = well fitted inhibition curve with a large enough effect in the signal ratio in the repeat runs, with a control signal flat; the % refers to the signal ratio; note: potency is the fitted concentration of half-maximal effect)
How it was run: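 HTRF cAMP read-out at 665 and 620 nm emission (340 nm excitation). Antagonist mode: compounds were tested against 12 nM quinpirole in DRD2-HEK293 cells, with 200 nM NKH477 raising cAMP and 0.1 mM Ro20-1724 blocking its breakdown.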

[15] = p53 small molecule agonists, cell-based qHTS assay with rat liver microsomes: qHTS cell viability counter screen (AID 1963580); note: nearly all actives have a fitted effect of over 45% in size
How it was run: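 Cytotoxicity counter screen: intracellular ATP read by CellTiter-Glo luminescence in the p53 reporter wells. HCT-116 p53RE-bla cells were treated for 16 h at 37 C alongside rat liver microsomes and NADPH, each 0.5 mg/mL final.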

[16] = target: Muscarinic acetylcholine receptor M1 (Homo sapiens) (UniProt P11229); assay: Cholinergic receptor muscarinic 1 (CHRM1) small molecule antagonists, cell-based qHTS assay (AID 1963588); note: nearly all actives have a fitted effect of over 40% in size; note: potency is the fitted concentration of half-maximal effect
How it was run: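 Compounds were tested at 15 concentrations in three independent runs. Dye-loaded CHRM1-CHO cells were exposed 5 min at room temperature before stimulation by acetylcholine added at 50nM. Intracellular calcium was read kinetically on FDSS for 3 min.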

[17] = p53 small molecule agonists, cell-based qHTS assay with rat liver microsomes (AID 1963578)
How it was run: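 With rat liver microsomes and NADPH present (0.5 mg/mL final each), p53RE-bla cells are treated with compound for 16 h at 37 C. LiveBLAzer detection mixture is then applied for 2 h at room temperature in the dark.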

[18] = target: Beta-2 adrenergic receptor (Homo sapiens) (UniProt P07550); assay: Adrenergic beta2 receptor (ADRB2) small molecule antagonists, cell-based qHTS assay (AID 1963592); note: nearly all actives have a fitted effect of over 50% in size; note: potency is the fitted concentration of half-maximal effect; for activity change, negative = inhibition: series mostly up to about 92 µM
How it was run: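 Assay format: CHO-ADRB2 cells, 18-20hr seeding at 37C/5% CO2, then compound plus 1nM isoproterenol agonist mix for 0.5hr RT. Homogeneous time-resolved fluorescence cAMP detection after 1hr, expressed as 665/615 nm ratio.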

[19] = p53 small molecule agonists, cell-based qHTS assay (AID 1963582; active = well fitted activation curve with a large enough effect in the signal ratio in the repeat runs, not every such curve was filed as active; the % refers to the signal ratio)
How it was run: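 Cells carrying a p53-responsive bla reporter are treated with test compounds for 16 h at 37 C; beta-lactamase activity is then detected with LiveBLAzer B/G FRET substrate after 2 h at room temperature.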
% is set by controls: 0 for no effect and ±100 for the full control effect.

Chain of D(2) dopamine receptor (Homo sapiens) (P14416 whole entry, looked up): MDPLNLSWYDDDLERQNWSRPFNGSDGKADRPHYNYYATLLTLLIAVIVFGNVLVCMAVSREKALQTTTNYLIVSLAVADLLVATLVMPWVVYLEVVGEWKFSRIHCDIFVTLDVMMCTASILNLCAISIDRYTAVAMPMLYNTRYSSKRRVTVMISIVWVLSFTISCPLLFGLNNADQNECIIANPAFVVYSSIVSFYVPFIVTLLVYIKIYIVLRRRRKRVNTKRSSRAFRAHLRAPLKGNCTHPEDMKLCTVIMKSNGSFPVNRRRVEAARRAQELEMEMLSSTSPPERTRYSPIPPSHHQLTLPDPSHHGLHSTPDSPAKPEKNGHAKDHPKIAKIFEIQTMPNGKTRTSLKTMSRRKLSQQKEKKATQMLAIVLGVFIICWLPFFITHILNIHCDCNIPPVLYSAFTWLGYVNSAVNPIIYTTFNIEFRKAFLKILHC
Chain of 5-hydroxytryptamine receptor 2A (Homo sapiens) (P28223 whole entry, looked up): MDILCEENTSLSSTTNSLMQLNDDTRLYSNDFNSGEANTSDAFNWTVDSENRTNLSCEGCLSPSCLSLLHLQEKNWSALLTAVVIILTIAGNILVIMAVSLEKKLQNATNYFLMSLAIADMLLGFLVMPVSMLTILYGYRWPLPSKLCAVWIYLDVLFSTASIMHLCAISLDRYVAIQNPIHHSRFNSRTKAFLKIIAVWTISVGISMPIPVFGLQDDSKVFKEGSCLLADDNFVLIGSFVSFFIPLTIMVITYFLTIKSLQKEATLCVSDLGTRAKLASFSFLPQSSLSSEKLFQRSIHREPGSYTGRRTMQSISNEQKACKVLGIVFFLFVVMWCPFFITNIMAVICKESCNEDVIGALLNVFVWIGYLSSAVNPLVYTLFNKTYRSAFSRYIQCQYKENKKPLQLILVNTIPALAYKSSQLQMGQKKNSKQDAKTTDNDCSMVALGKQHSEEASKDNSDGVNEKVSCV
Chain of Muscarinic acetylcholine receptor M1 (Homo sapiens) (P11229 whole entry, looked up): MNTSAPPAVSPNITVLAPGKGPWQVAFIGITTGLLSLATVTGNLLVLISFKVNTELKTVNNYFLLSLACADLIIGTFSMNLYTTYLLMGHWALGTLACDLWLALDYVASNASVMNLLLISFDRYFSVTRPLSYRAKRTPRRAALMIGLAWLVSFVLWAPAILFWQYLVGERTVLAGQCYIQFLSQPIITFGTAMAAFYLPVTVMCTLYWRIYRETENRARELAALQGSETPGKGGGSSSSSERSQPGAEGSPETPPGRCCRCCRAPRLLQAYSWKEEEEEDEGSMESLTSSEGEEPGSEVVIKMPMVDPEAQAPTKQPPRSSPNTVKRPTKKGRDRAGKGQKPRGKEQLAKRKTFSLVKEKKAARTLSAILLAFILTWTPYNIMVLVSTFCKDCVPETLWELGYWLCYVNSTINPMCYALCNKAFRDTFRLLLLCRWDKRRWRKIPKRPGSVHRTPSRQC
Chain of Beta-2 adrenergic receptor (Homo sapiens) (P07550 whole entry, looked up): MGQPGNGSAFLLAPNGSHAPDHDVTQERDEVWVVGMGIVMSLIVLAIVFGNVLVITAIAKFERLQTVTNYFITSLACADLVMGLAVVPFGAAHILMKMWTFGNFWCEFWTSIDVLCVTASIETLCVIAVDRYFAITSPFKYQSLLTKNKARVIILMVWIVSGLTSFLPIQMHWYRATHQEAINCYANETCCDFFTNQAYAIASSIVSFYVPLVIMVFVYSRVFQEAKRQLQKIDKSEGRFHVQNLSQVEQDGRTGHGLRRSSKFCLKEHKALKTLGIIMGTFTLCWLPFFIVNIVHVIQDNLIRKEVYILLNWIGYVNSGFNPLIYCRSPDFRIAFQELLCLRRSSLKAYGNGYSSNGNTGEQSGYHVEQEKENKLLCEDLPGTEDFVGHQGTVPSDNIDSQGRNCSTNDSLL
Chain of KiSS-1 receptor (Homo sapiens) (Q969F8 whole entry, looked up): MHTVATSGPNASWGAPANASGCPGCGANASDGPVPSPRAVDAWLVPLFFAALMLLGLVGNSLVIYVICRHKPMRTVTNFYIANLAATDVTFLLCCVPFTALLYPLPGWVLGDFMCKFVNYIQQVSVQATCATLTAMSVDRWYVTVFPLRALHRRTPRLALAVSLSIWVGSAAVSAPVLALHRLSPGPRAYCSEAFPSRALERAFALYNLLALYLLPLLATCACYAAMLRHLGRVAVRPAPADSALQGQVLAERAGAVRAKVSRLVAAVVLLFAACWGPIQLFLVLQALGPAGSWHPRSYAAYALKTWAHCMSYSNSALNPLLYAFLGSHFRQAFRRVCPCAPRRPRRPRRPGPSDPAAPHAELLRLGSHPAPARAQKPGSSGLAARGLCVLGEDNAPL

O=C(CC(=O)C(F)(F)F)c1ccccc1
inactive: Potency [2] | Potency [3] | Potency [4] | Potency [5] | Potency [6] | Potency [7] | Potency [9] | Potency [10] | Potency [11] | Potency [13] | Potency [14]
active: Potency [1] 49.2 µM | Potency [8] 49.7 µM | Potency [12] 13.9 µM

Clc1cccc(-c2cc(Cl)cc(Cl)c2)c1
inactive: Potency [1] | Potency [2] | Potency [3] | Potency [15] | Potency [7] | Potency [8] | Potency [16] | Potency [9] | Potency [10] | Potency [11] | Potency [12] | Potency [13] | Potency [14]

OCCN1CCN(CCCN2c3ccccc3Sc3ccc(Cl)cc32)CC1
active: Potency [14] 26.6 nM
inactive: Potency [1] | Potency [2] | Potency [3] | Potency [17] | Potency [5] | Potency [15] | Potency [6]

CCOC(=O)[C@H](CCc1ccccc1)N[C@H]1CCc2ccccc2N(CC(=O)O)C1=O
inactive: Potency [1] | Potency [2] | Potency [3] | Potency [5] | Potency [15] | Potency [6] | Potency [14]
active: Potency [18] 23.7 µM

CCN(CC)CCCC(C)Nc1ccnc2cc(Cl)ccc12 (stereo unspecified)
inactive: activity, positive = activation [1] -10.3% [at 8.39 µM] and 0.993% [at 19 µM] | activation [2] -0.539% [at 6.97 µM] and -0.536% [at 15.8 µM] | activation [3] 0.411% [at 5.23 µM] and -0.526% [at 11.8 µM] | activity change, negative = cytotoxicity [5] 1.38% [at 5.99 µM] and -6.37% [at 13.5 µM] | activity change, negative = cytotoxicity [15] 0.0381% [at 5.99 µM] and -13.2% [at 13.5 µM] | activity change, negative = cytotoxicity [6] -9.2% [at 5.99 µM] and -2.12% [at 13.5 µM] | activity, negative = inhibition [7] 2.23% [at 5.62 µM] and 1.08% [at 12.7 µM] | activation [8] -0.411% [at 7.02 µM] and 1.58% [at 15.9 µM] | activity change, negative = inhibition [18] 0.663% [at 8.39 µM] and -0.0752% [at 19 µM] | activation [12] 0.827% [at 19 µM] | activation [13] -2.86% [at 8.39 µM] | activity change, negative = inhibition [14] -2.41% [at 8.38 µM] and 1.11% [at 18.9 µM]
active: Potency [16] 2.52 µM

CO[C@H]1C=CO[C@@]2(C)Oc3c(C)c(O)c4c(O)c(c5c(c4c3C2=O)=NC2(CCN(CC(C)C)CC2)N=5)NC(=O)/C(C)=C\C=C/[C@H](C)[C@H](O)[C@@H](C)[C@@H](O)[C@@H](C)[C@H](OC(C)=O)[C@@H]1C
inactive: Potency [1] | Potency [2] | Potency [4] | Potency [17] | Potency [5] | Potency [6] | Potency [18]

Cc1cccc(C)c1NC(=O)CN1CCN(CCCC(c2ccc(F)cc2)c2ccc(F)cc2)CC1
inactive: Potency [1] | Potency [3] | Potency [4] | Potency [5] | Potency [15] | Potency [6] | Potency [19] | Potency [8] | Potency [16] | Potency [9] | Potency [10] | Potency [18] | Potency [12] | Potency [13]
active: Potency [7] 8.18 µM

NC(N)=N/N=C/c1c(Cl)cccc1Cl
inactive: Potency [1] | Potency [2] | Potency [3] | Potency [17] | Potency [15] | Potency [6] | Potency [19] | Potency [10] | Potency [18] | Potency [12] | Potency [13] | Potency [14]

CN1CCN(CCC(=O)N2c3ccccc3Sc3ccc(C(F)(F)F)cc32)CC1
active: Potency [7] 4.1 µM | Potency [18] 29.8 µM
inactive: Potency [1] | Potency [2] | Potency [3] | Potency [4] | Potency [17] | Potency [15] | Potency [9] | Potency [13] | Potency [14]
